The structures appear in SMILES notation. Results filed as inconclusive are left out. The source made the active and inactive calls. The call rests on the fitted dose curve; in most records, active means well fitted curve in the direction sought with a large enough effect; inconclusive means small, poorly fitted or top-dose-only effect, or another doubt; inactive means no such curve, though single readings can be large or run the other way.

The assay in a line: qHTS for Inhibitors of Bloom's syndrome helicase (BLM): Thiazole Orange DNA Binding Counterscreen for SAR. Conditions: fluorescence; series mostly up to 57.1 µM. An excerpt: Human RecQ DNA helicases participate in maintenance of genome stability and DNA repair. While other types of helicases have been explored as targets for drug development, members of the RecQ family have remained less well characterized. Mutations of the Bloom helicase gene have been associated with the rare human genetic disease called Bloom syndrome. […] Moreover, identified inhibitors can be used in cells and animal models to examine the consequences of inhibition on the survival of cancer cells where it has been shown that BLM plays an important role.
A fluorescence-based, biochemical assay in 1536 well format was developed to evaluate inhibition of BLM DNA unwinding activity. This assay was used to screen the MLPCN library. The resulting compounds were subjected to orthogonal and secondary biochemical assays to triage the initial hits, to classify compounds based on mode of action and to derive structure activity relationships (SARs) of candidate effectors. The Thiazole Orange (ThO) DNA binding (TO-binding) is used to eliminate inhibitors that operate via nonspecific DNA binding. […]
Compounds were added to a 4 uL mixture of 50 nM DNA and 100 nM ThO via pintool transfer. The fluorescence signal (excitation 480 nm, emission 530 nm) was measured after 15 min incubation at room temperature using the ViewLux CCD imager.

Consider `N#Cc1ccc(NC(=O)Nc2nnc(-c3ccncc3)s2)cc1C(F)(F)F`, for which the compound was called inactive. In the case of `N#Cc1ccc(NC(=O)Nc2nnc(-c3ccncc3)s2)cc1Cl`, the result was inactive.

The values are drawn from PubChem BioAssay AID720550 (National Center for Advancing Translational Sciences (NCATS), 2013).
